Experiment [1] is described as follows: qHTS assay to identify small molecule agonists of H2AX - cell viability counter screen (AID 1224847; calls by dose curve; further: nearly all actives have a fitted effect of over 30% in size; further: potency means the concentration at half of the fitted maximal effect). In a few lines:
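Cells plated first: CHO-K1, 1000 per well in 10% FBS medium, incubated overnight at 37C. Then 15-point compound titration added (final DMSO 0.76%) for 3 hr. Finally CellTiter-Glo added and luminescence read.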

The nature of experiment [2]: qHTS RealTime-Glo MT Cell Viability Assay in HepG2 cells - 24 hour (AID 1224867). Further: nearly all actives have a fitted effect of over 50% in size. In a few lines: (§1)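 Real-time, nonlytic viability: 600 HepG2 cells/well mixed with NanoLuc enzyme plus prosubstrate; 5 h settle, compound (DMSO) added by pintool; luminescence monitored over 40 h at 37 C.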
Experiment [3] is described as follows: qHTS RealTime-Glo MT Cell Viability Assay in HEK293 cells - 32 hour (AID 1224868). Further: nearly all actives have a fitted effect of over 50% in size. Further: potency means the concentration at half of the fitted maximal effect. In a few lines:
(§2)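 Cells + reagent dispensed (600 cells/well, HEK293) → 5 h at 37 C/5% CO2 → 23 nL compound in DMSO pinned → 40 h at 37 C → luminescence read at 0, 8, 16, 24, 32, 40 h.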
Background: Quantitative high-throughput screening tests each substance at several concentrations.

A short description of experiment [4]: A CellTox Green Cytotoxicity Assay to monitor cytotoxicity in HEK293 cells - 0 hour (AID 1224869). Further: nearly all actives have a fitted effect of over 50% in size. In a few lines:
(§3)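 Seeding of HEK293 cells together with cytotoxicity dye preceded a 5 h incubation at 37 C/5% CO2. Test compounds in DMSO were then added and fluorescence monitored across 40 h.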

Experiment [5] can be described thus: qHTS RealTime-Glo MT Cell Viability Assay in HepG2 cells - 40 hour (AID 1224870). Further: nearly all actives have a fitted effect of over 50% in size. Further: potency means the concentration at half of the fitted maximal effect. In a few lines: (§4)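 HepG2 cells (600/well) mixed with RealTime-Glo MT reagent, settled 5 h at 37 C/5% CO2 before compound addition. Nonlytic NanoLuc luminescence from viable-cell prosubstrate reduction read repeatedly during 40 h treatment at 37 C.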
Experiment [6] can be described thus: A CellTox Green Cytotoxicity Assay to monitor cytotoxicity in HEK293 cells - 40 hour (AID 1224871). Further: nearly all actives have a fitted effect of over 45% in size. Further: potency means the concentration at half of the fitted maximal effect. In a few lines:
as §3

Experiment [7] is described as follows: qHTS RealTime-Glo MT Cell Viability Assay in HEK293 cells - 16 hour (AID 1224872). Further: nearly all actives have a fitted effect of over 50% in size. Further: potency means the concentration at half of the fitted maximal effect. In a few lines: as §2
Experiment [8] is described as follows: qHTS RealTime-Glo MT Cell Viability Assay in HepG2 cells - 8 hour (AID 1224873). Further: nearly all actives have a fitted effect of over 55% in size. In a few lines: as §4
The nature of experiment [9]: A CellTox Green Cytotoxicity Assay to monitor cytotoxicity in HEK293 cells - 24 hour (AID 1224875). Further: nearly all actives have a fitted effect of over 45% in size. Further: potency means the concentration at half of the fitted maximal effect. In a few lines: as §3
Experiment [10] in a line: A CellTox Green Cytotoxicity Assay to monitor cytotoxicity in HepG2 cells - 16 hour (AID 1224876). Further: nearly all actives have a fitted effect of over 45% in size. In a few lines:
(§5)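 Nonlytic assay: viable cells exclude the dye, so fluorescence scales with cell death. HepG2 at 600 cells/well, compounds added after 5 h, signal read across 40 h.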

Experiment [11] can be described thus: qHTS RealTime-Glo MT Cell Viability Assay in HepG2 cells - 32 hour (AID 1224877). Further: nearly all actives have a fitted effect of over 55% in size. Further: potency means the concentration at half of the fitted maximal effect. In a few lines:
as §1

Experiment [12] can be described thus: A CellTox Green Cytotoxicity Assay to monitor cytotoxicity in HepG2 cells - 24 hour (AID 1224878). Further: nearly all actives have a fitted effect of over 45% in size. Further: potency means the concentration at half of the fitted maximal effect. In a few lines:
as §5

Experiment [13] in a line: A CellTox Green Cytotoxicity Assay to monitor cytotoxicity in HepG2 cells - 40 hour (AID 1224879). Further: nearly all actives have a fitted effect of over 40% in size. Further: potency means the concentration at half of the fitted maximal effect. In a few lines: as §5
A short description of experiment [14]: qHTS RealTime-Glo MT Cell Viability Assay in HEK293 cells - 0 hour (AID 1224880). In a few lines: (§6)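 Tox21 screen in HEK293 using RealTime-Glo MT chemistry, with cells and reagent co-dispensed. Luminescence proportional to viable cell number was captured at intervals during 40 h compound exposure at 37 C.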
Experiment [15] is described as follows: qHTS assay to identify small molecule agonists of the hypoxia (HIF-1) signaling pathway (AID 1224846; active means well fitted activation curve with a large enough effect in the signal ratio in the repeat runs, not every such curve was filed as active; the % refers to the signal ratio). In a few lines: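 Hypoxia-pathway activation was scored as increased beta-lactamase from an HRE-controlled reporter in ME-180 cells; plated at 2,000 cells per well with 0.5% dialyzed FBS, they were exposed 17 hrs to compounds and then given CCF4-AM.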
Experiment [16] is described as follows: qHTS RealTime-Glo MT Cell Viability Assay in HEK293 cells - 40 hour (AID 1224874). Further: nearly all actives have a fitted effect of over 50% in size. Further: potency means the concentration at half of the fitted maximal effect. The settings on record: RealTime-Glo luminescence; max response: hits give low values. In a few lines:
as §6

The nature of experiment [17]: qHTS assay to identify small molecule agonists of H2AX (AID 1224845; active means well fitted activation curve with a large enough effect in the signal ratio in the repeat runs, not every such curve was filed as active; the % refers to the signal ratio). In a few lines:
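Wild-type CHO-K1 cells, plated overnight, exposed 3hr at 37C to 15 concentrations (0.76% DMSO final). Lysed, then HTRF anti-pH2AX (S139) cryptate and anti-H2AX-d2 antibodies, 24 hr room temperature; 665/620 nm emission read.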

The nature of experiment [18]: qHTS assay to identify small molecule antagonists of the estrogen related receptor (ERR) signaling pathway from Tox21 library (AID 1224848). Further: nearly all actives have a fitted effect of over 50% in size. In a few lines: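 Luminescent reporter read-out (ONE-Glo) from NTP's ERR cell line after 18 h treatment at 37 C with DMSO-dissolved Tox21 compounds; cells pre-plated 6 h beforehand at 2,000 per well.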
Experiment [19] can be described thus: qHTS assay to identify small molecule agonists of the estrogen related receptor (ERR) signaling pathway from Tox21 library (AID 1224849; calls by dose curve; further: nearly all actives have a fitted effect of over 15% in size). The settings on record: ERR reporter cell line, ONE-Glo luciferase, 18 h; at 92.4 µM (top of the series) unless noted. In a few lines: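 Six hours post-seeding at 37 C/5% CO2, ERR cells receive DMSO-solubilised compounds; after 18 h at 37 C, ONE-Glo reagent is applied and luminescence recorded.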

SMILES strings stand for the structures. “And” between values parts separate entries of the source, which are not always exact repeats. Equal values may be shown once. Unmarked numbers belong to inactive results. Inconclusive results are not listed. The source made the active and inactive calls. Unless noted, the call rests on the fitted dose curve; in most records, active means well fitted curve in the direction sought with a large enough effect in the repeat runs; inconclusive means weak or mixed curves; inactive means no such curve, though single readings can be large; an effect the other way counts as inactive or inconclusive.
On the % scale 0 is the no-effect control and ±100 the full control effect.

Consider `Cc1ccc(O)c([C@H](CCN(C(C)C)C(C)C)c2ccccc2)c1`, for which the Potency entry in experiment [1], in experiment [2], in experiment [3], in experiment [4], in [5] and in experiment [6] was “inactive” throughout. The Potency entry in experiment [7], in experiment [8], in experiment [9], in experiment [10], in experiment [11] and in [14] was “inactive” each time. For the same compound, the Potency is 21.3 µM (active) in experiment [12] and 23.9 µM (active) in experiment [13].
For the compound `CCCOc1ccc2nc(NC(=O)OC)[nH]c2c1`, the compound was classed as inactive in [15]. In addition, the Potency result in experiment [1], in [2], in experiment [4], in experiment [5], in experiment [6] and in experiment [7] was “inactive” in each case. The Potency entry in [8], in [9], in experiment [10], in experiment [11], in experiment [12] and in experiment [14] was “inactive” throughout. The Potency in [13] is 0.477 µM (active).
For the compound `CC[C@H](C)[C@@H](C(=O)O)n1sc2ccccc2c1=O`, the compound was called inactive in experiment [15]. The Potency entry in experiment [1], in experiment [3], in experiment [4], in [6], in [7] and in [8] was “inactive” each time. In addition, the Potency entry in experiment [10], in experiment [12], in [13] and in [14] was “inactive” in each case. Also, the Potency in [5] is 30.9 µM (active); in experiment [11], 49 µM (active). The max response in experiment [16] is -0.529%.
For `CCN(CC)CCNC(C(=O)OCCC(C)C)c1ccccc1` (stereo unspecified), the Potency result in [17], in [1], in [18], in [2], in experiment [3] and in [4] was “inactive” in each case. The Potency entry in experiment [5], in experiment [6], in experiment [7], in experiment [8], in [9] and in [10] was “inactive” each time. For the same compound, the Potency result in experiment [11], in experiment [12], in experiment [13] and in [14] was “inactive” in each case. The activity change, positive = activation in experiment [19] was 0.0727% [at 42.5 µM]. Moreover, in experiment [16], the max response was -10.1%.
Consider `Cn1sccc1=O`, for which the Potency result in [1], in experiment [2], in [4], in experiment [5], in experiment [6] and in experiment [7] was “inactive” throughout. Moreover, the Potency result in experiment [8], in experiment [10], in [11] and in [12] was “inactive” in each case. In experiment [19], the activity change, positive = activation is -14.6% and -29.4%.
Take `Cc1ccc(C(N)=O)cc1N`: the compound was called inactive in experiment [15]. Further, the Potency result in [1], in [2], in experiment [3], in experiment [4], in [5] and in [6] was “inactive” each time. In addition, the Potency result in experiment [7], in experiment [8], in experiment [9], in experiment [10], in experiment [11] and in experiment [12] was “inactive” each time. In addition, in experiment [13], the Potency entry was “inactive”. In [19], the activity change, positive = activation is -0.06%. The max response in experiment [16] is 10%.
With `CCCCCOC(=O)c1ccc(O)cc1`, the Potency in experiment [1] was 114 µM (active); in experiment [3] it was 44.2 µM (active); in experiment [6], 49.6 µM (active); in [7] it was 44.2 µM (active); in experiment [16], 44.2 µM (active); in [9], 49.6 µM (active). In addition, the Potency result in experiment [18], in experiment [2], in experiment [4], in experiment [5], in [8] and in experiment [11] was “inactive” in each case. Besides, the Potency result in experiment [14] is “inactive”. The activity change, positive = activation in experiment [19] was 37.7% (active).
Consider `CN(C(=O)CCCOc1ccc2[nH]c(=O)ccc2c1)C1CCCCC1`, for which the Potency result in experiment [1], in experiment [2], in experiment [4], in experiment [5], in experiment [6] and in experiment [8] was “inactive” in each case. Further, the Potency entry in experiment [9], in experiment [10], in experiment [11], in experiment [12], in experiment [13] and in experiment [14] was “inactive” each time. Besides, the activity change, positive = activation in experiment [19] is -12.9% [at 42.5 µM].
Consider `OCC1CC2CC1C1CCC(CO)C21` (stereo unspecified), for which the Potency result in experiment [17], in experiment [1], in [18], in experiment [2], in experiment [3] and in [4] was “inactive” throughout. The Potency result in [5], in experiment [6], in experiment [7], in experiment [9], in experiment [10] and in [11] was “inactive” each time. For the same compound, the Potency result in experiment [12], in experiment [13] and in [14] was “inactive” in each case. Also, the activity change, positive = activation in experiment [19] was -2.51%. In addition, the max response in experiment [16] was -17.3%.
In the case of `CN(C)CCCNCCCN`, the Potency result in experiment [1], in experiment [2], in experiment [4], in experiment [6], in experiment [7] and in experiment [9] was “inactive” throughout. Also, the Potency result in experiment [11] and in [14] was “inactive” throughout. The max response in experiment [16] was 24.4%.
On to `CC(C)c1ccccc1C(C)C`, for which the compound was called inactive in [15]. The Potency entry in experiment [1], in [2], in experiment [3], in experiment [4], in experiment [5] and in experiment [6] was “inactive” in each case. Moreover, the Potency result in experiment [7], in experiment [8], in experiment [10], in experiment [11], in experiment [12] and in experiment [13] was “inactive” each time. The Potency result in experiment [14] is “inactive”. Moreover, the max response in [16] is -23.5%.
In the case of `CC(C)c1ccc2c(C(C)C)cc(C(C)C)c(S(=O)(=O)O)c2c1`, the Potency result in experiment [17], in experiment [2], in [3], in [4], in [5] and in experiment [7] was “inactive” in each case. The Potency result in experiment [8], in experiment [10], in [11], in [12] and in experiment [13] was “inactive” throughout. Also, the compound was classed as inactive in experiment [15]. For the same compound, the max response in [16] is -12.5%.
Regarding `CC(C)(C)c1ccc(OCC2CO2)cc1` (stereo unspecified), the activity change, positive = activation in experiment [19] is 3.37%. Also, the Potency entry in experiment [2], in experiment [3], in experiment [4], in experiment [5], in [7] and in experiment [10] was “inactive” throughout. The Potency entry in experiment [11], in experiment [12], in [13] and in experiment [14] was “inactive” throughout. The Potency in [6] was 50 µM (active). Also, the max response in [16] was -5.37%.

The record behind these values is PubChem BioAssay (Tox21).
